CYP2C9 inh: human CYP2C9 inhibition; P11712; CYP2C9 Supersomes, luciferin-H conversion, luminescence; inhibition, % at 5 µM; hit rate 20% among 96,000; AID 777;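 active means blocking of liver enzyme CYP2C9 beyond about 50% at 5 µM, limit read from the data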
Target sequence (P11712 whole entry, looked up): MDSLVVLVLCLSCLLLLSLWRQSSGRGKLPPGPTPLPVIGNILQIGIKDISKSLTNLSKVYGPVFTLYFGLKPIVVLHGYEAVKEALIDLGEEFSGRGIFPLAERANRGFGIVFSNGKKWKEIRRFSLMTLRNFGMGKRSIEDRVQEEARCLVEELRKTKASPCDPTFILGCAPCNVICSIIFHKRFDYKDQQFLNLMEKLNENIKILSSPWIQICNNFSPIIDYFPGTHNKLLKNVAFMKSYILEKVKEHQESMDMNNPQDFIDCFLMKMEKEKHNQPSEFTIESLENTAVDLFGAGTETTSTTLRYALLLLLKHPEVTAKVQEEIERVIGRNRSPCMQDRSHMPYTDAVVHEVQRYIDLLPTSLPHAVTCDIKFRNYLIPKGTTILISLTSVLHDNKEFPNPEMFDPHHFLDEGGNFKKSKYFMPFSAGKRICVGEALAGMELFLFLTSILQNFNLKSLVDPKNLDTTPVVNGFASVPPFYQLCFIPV
CYP2C19 act: activators of human cytochrome P450 2C19; 96,000 tested, under 10 active; activation factor at 5 µM; AID 1025; P33261; recombinant CYP2C19, luciferin-H EGE luminescence; hits give high values; 0 = fully inhibited enzyme, 1 = untreated enzyme;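 active means activation factor of at least 2 at 5 µM in the primary screen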;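 further: 0 = wells with 2.5 mM tranylcypromine and 1 = vehicle-only wells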
CYP2C9 act: activators of human CYP2C9. recombinant CYP2C9, luciferin-H conversion, luminescence; hits give high values; factor 1 = untreated enzyme, 0 = blocked. hit rate 1.4% among 96,000. P11712. activation factor at 5 µM;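 active means activation factor of 2 or more for CYP2C9 at a 5 µM dose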;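 further: 0 = sulfaphenazole-blocked wells and 1 = vehicle-only wells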
Measles CPE: protection of cells from measles virus | Measles virus-infected cells, CPE protection, absorbance | protection (pct of control), % at 4 µM | hit rate 1.5% among 140,000 | AID 841; in the data active means protection mostly above about 24%, no sharp cut-off; inactive means mostly below about 26%
CYP2C19 inhib: human CYP2C19 inhibition; P33261; CYP2C19 Supersomes, luciferin-H EGE luminescence, 30 min; inhibition, % at 5 µM; hit rate 21% among 96,000;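 active means CYP2C19 inhibition above a set limit at 5 µM in the primary screen, cut at about 50% in these data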;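 further: plate controls were negative control wells for no effect and 2.5 mM tranylcypromine positive control for full effect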
Active calls of the source: *; . = no result shown. Only some compounds are listed: those with a hit (about 22% of all), similar ones and a draw of the others.

SMILES	CYP2C9 inh	CYP2C19 act	CYP2C9 act	Measles CPE	CYP2C19 inhib
O=C(NCc1ccc(C(F)(F)F)cc1)C1CC(c2c(Cl)cccc2Cl)=NO1 (stereo not drawn)	26	0.4	0.7	13	64*
COc1cc(CNc2ccc3[nH]c(=O)[nH]c3c2)cc(Br)c1OCC(=O)NC(C)(C)C	24	0.5	0.8	6	51*
Cc1ccc(S(=O)(=O)c2c(C)nn(C(C)(C)C)c2OC(=O)C(C)(C)C)cc1	33	1	0.7	11	0
Cn1nc(C(=O)NCc2ccco2)c2ccccc2c1=O	.	.	.	24*	.
CCOC(=O)c1c(NC(=O)CSc2nc3cccnc3n2C)sc(C(C)=O)c1C	69*	0.7	0.3	16	27
CCCCNCc1cc(Br)c(OCc2cccs2)c(OC)c1	-5	0.4	1.1	4	65*
CCCc1c(C)c2ccccc2[nH]c1=O	-29	0.8	1.3	10	21
O=C(COc1ncnc2ccc(Br)cc12)NCc1ccc2c(c1)OCO2	18	1.1	0.8	2	-5
CN(C)S(=O)(=O)c1cccc(C(=O)OCC(=O)NCc2ccccc2)c1	3	1.1	1	18	-7
C/C=C/c1ccc(OCCCCn2cncn2)c(OC)c1	47	0.2	0.5	5	75*
COc1ccc(/C=C/C(=O)Nc2cccc(N3CCOCC3)c2)cc1OC	.	.	.	4	.
O=C1NC(=O)C2(COC(c3cccnc3)OC2)S1 (stereo not drawn)	.	.	.	18	.
CCn1c(=N)c(C(=O)OC)cc2c(=O)n3ccccc3nc21	-18	0.4	1.2	.	63*
CCOC(=O)N1CCN(C(=O)CN(c2ccc(Cl)c(C(F)(F)F)c2)S(C)(=O)=O)CC1	12	0.4	0.9	6	56*
CCC(C(=O)NC(C)(C)C)N(C(=O)Cn1nnc(-c2cccs2)n1)c1cnc2ccccc2c1 (stereo not drawn)	65*	0.8	0.4	80*	18
CC1=C(C(=O)OCc2ccc3c(c2)OCO3)C(c2ccccc2OCc2ccccc2)NC(=O)N1 (stereo not drawn)	99*	0.7	0	17	30
CS(=O)(=O)N(CC(=O)NCc1ccncc1)c1ccc(Cl)c(Cl)c1	99*	0	0	5	100*
COc1ccc(C2=CC(c3ccc(OC)c(OC)c3)n3nnnc3N2)c(OC)c1 (stereo not drawn)	97*	0.1	0	1	90*
Cc1cccc(NC(=O)Cn2cccc2)c1	22	0.8	0.8	12	24
O=C(c1ccccc1)c1ccc(Oc2ncccn2)cc1	21	0.4	0.8	18	63*
O=C(COc1cccc2ccccc12)N1CCN(c2ccccc2)CC1	-72	0	1.7	7	95*
CCn1c(SCC(=O)N2CCCc3ccccc32)nnc1-c1c[nH]c2ccccc12	-12	0.2	1.1	5	76*
O=c1oc2ccccc2c2c1C(c1ccc(Cl)cc1)Nc1ccc3ccccc3c1-2 (stereo not drawn)	5	1	0.9	15	2
COc1ccc2cc(S(=O)(=O)N3CCOCC3)ccc2c1	14	0.2	0.9	2	79*
CC1=C(C)/C(=N\OS(=O)(=O)c2ccccc2)C=CC1=O	-6	0.9	1.1	7	14
SMILES	CYP2C9 inh	CYP2C19 act	CYP2C9 act	Measles CPE	CYP2C19 inhib
Cc1noc(C)c1C(=O)OCC(=O)Nc1cc(Cl)ccc1Oc1ccccc1	63*	0.6	0.4	2	39
N#Cc1nc(COc2ccccc2F)oc1N1CCCCCC1	45	0.7	0.6	6	33
Cc1ccc(SCCC(=O)NCc2ccco2)cc1	69*	0.6	0.3	15	38
CC(=O)Nc1ccc(NCC(O)COc2ccccc2)cc1 (stereo not drawn)	34	0.4	0.7	5	56*
COCCNC(=O)C(c1ccc(C)o1)N(C(=O)c1snc(C(N)=O)c1N)c1cc(C)cc(C)c1 (stereo not drawn)	56*	0.3	0.4	3	66*
O=C(c1ccccc1)N(Cc1ccccc1)c1ccccn1	33	0.4	0.7	14	57*
Cc1ccc(-n2nnnc2SCC(=O)N2CCc3ccccc3C2)cc1	.	.	.	2	.
Cc1ccc(C)c(OCc2ccc(C(=O)N3N=C(C(F)F)CC3(O)C(F)F)o2)c1 (stereo not drawn)	.	.	.	4	.
Cc1sc(C(=O)NCc2cccnc2)c2nc(C)n(CC(=O)NCc3cccnc3)c(=O)c12	97*	0.4	0	19	59*
CCc1sc(NC(=O)c2cc3ccccc3oc2=O)nc1-c1cccs1	.	.	.	3	.
CC1Cc2ccccc2N1C(=O)CSc1nnc(NC(=O)Cc2cccs2)s1 (stereo not drawn)	6	0.9	0.9	6	13
Cc1cc(OC(=O)c2ccc(Cl)cc2Cl)nc(C)n1	-10	1.1	1.1	9	-6
CCOc1ccc(Br)cc1S(=O)(=O)N1CC(C)OC(C)C1 (stereo not drawn)	-3	0.1	1	5	88*
O=C(CSc1ncn[nH]1)OCN1C(=O)c2ccccc2C1=O	-19	1.1	1.2	9	-10
CC(=O)Nc1ccc(NC(=O)C(C)OC(=O)CCC(=O)c2ccc(F)cc2)cc1 (stereo not drawn)	69*	0.3	0.3	9	72*
O=C(NCCc1c[nH]c2ccccc12)C(F)(F)C(F)F	27	0.3	0.7	8	72*
O=C1NC2=C(C(=O)c3ccccc32)C(c2ccccc2)N1 (stereo not drawn)	24	0.8	0.8	5	19
Cc1cccc(SCc2noc(C(=O)NC(C)C)c2C(=O)O)c1	55*	0.9	0.4	5	13
CC(NC(=O)C1CCC1)c1ccc2c(c1)OCO2 (stereo not drawn)	30	0.5	0.7	1	51*
O=C(OC(C(=O)NCc1ccc2c(c1)OCO2)c1ccc(Cl)cc1)c1ccco1 (stereo not drawn)	98*	0.2	0	2	85*
O=C(c1ccc(Cl)c(S(=O)(=O)N2CCCC2)c1)N1CCN(c2ccccn2)CC1	32	0.9	0.7	20	11
Cc1cccnc1Nc1nc(-c2ccc(O)cc2)cs1	63*	0.1	0.4	2	88*
O=C1OCCC1Sc1nnc(-c2ccc(Br)cc2)o1 (stereo not drawn)	5	0.4	1	18	62*
O=C(O)CN1C(=O)Nc2ccc(Br)cc2C1c1ccccc1 (stereo not drawn)	11	0.9	0.9	39*	10
Cc1noc2ncnc(Sc3ccccc3Cl)c12	68*	0	0.3	5	100*
CC(=O)Nc1ccc(S(=O)(=O)N(C)CC(=O)NC2=NCCS2)cc1	14	1.2	0.9	7	-18
CCC(C)NC(=O)CSc1ccc(Cl)cc1 (stereo not drawn)	.	.	.	6	.

High-throughput results deposited in PubChem BioAssay by several laboratories.
